Data from PubChem BioAssay AID1159606 (Sanford-Burnham Center for Chemical Genomics, 2016).
Screen size: about 360,000 compounds; about 7,300 (2%) were called active. Only a selection was taken, and actives are over-represented in it overall. Values without a mark were called inactive. Rule as the data show it: active = inhibition above about 50%; inactive = the rest.

Assay: inhibitors of TWEAK-Fn14 signaling, primary screen, luciferase reporter cells, uHTS (AID 1159606)
Conditions: TWEAK-stimulated Fn14 reporter cells, luciferase luminescence, 8 h; at 10 µM; stronger effect = higher value

Compound	inhibition
Nc1[nH]c(C(=O)c2ccccc2)c(-c2ccc(Br)cc2)c1C(=O)NC1CC1	-5.57%
O=S1(=O)CC(N2CCN(Cc3ccccc3F)CC2)CN1Cc1cn(Cc2cccc(C(F)(F)F)c2)nn1 (stereo unspecified)	10.4%
CCOc1ccc(S(=O)(=O)N2CCN=C2Cc2ccccc2)cc1C	-1.14%
CN(C)S(=O)(=O)c1ccc(N2CCCC2)c(C(=O)NCc2ccccc2)c1	63.4% (active)
O=C(Nc1ccccc1C(=O)N1CCOCC1)c1ccc(Cl)cc1	-5.43%
C[C@@H]1CN([C@@H](C)CO)C(=O)CCCn2nncc2CO[C@H]1CN(C)Cc1ccc(C(F)(F)F)cc1	1.47%
O=C(OCC(=O)N1CCCCCC1)c1ccc(Br)c(S(=O)(=O)N2CCOCC2)c1	-3.85%
COC(=O)c1cc(Oc2ccc(S(=O)(=O)N3CCOCC3)cc2[N+](=O)[O-])cc(C(=O)OC)c1	3.34%
CCCCN(CC)C(=O)C1CCCN(S(=O)(=O)c2cccc3nsnc23)C1 (stereo unspecified)	-6.36%
Cn1cc(C2OC(=O)c3ccccc32)c2ccccc21 (stereo unspecified)	38.7%
O=C(Nc1cccc(Cl)c1)C1CCCN(c2cnccn2)C1 (stereo unspecified)	-12.7%
Cc1ccc(-n2c(C)cc(C(=O)CN3C(=O)C(=O)N(C4CCCC4)C3=O)c2C)cc1	40.7%
NS(=O)(=O)c1cc(C(=O)NCCOc2ccccc2)c(Cl)cc1Cl	3.06%
O=C(CCc1ccccc1)Nc1cccc(-c2nnc(-c3ccco3)o2)c1	52.6% (active)
COc1ccc(-n2nnnc2-c2nc3ccccc3s2)cc1	74% (active)
CCCCCCN1C[C@H](O)[C@@H](n2cc(C3CC3)nn2)C[C@@H]1c1ccc(Cl)cc1	-1.73%
Cc1cccc(C(=O)O)c1[N+](=O)[O-]	-0.13%
COc1ccccc1CNC(=O)C1CCN(S(=O)(=O)c2ccc3c(c2)OCCO3)CC1	10.5%
Cc1nc(Nc2ccccc2F)c2nnn(Cc3ccccc3Cl)c2n1	20%
Cc1ccc(Cc2c(-c3ccc(C)cc3)nc3c4ccccc4ccn23)cc1	57.1% (active)
O=C(CC1SC(N2CCCC2)=NC1=O)Nc1ccc(C(=O)NCCc2ccc(F)cc2)cc1 (stereo unspecified)	-8.62%
COc1ccccc1CN1CCNC(=O)C1CC(=O)N(C)CC1CCOCC1 (stereo unspecified)	1.59%
O=C(O)CC(Cn1cnnn1)c1ccccc1 (stereo unspecified)	0.41%

Compound	inhibition
COc1cccc(C2c3[nH]c4ccccc4c3CCN2Cc2cccc(C)n2)c1 (stereo unspecified)	1.39%
COc1ccc(Cl)cc1C=CC=NNC(=O)c1ccncc1	-16.2%
NS(=O)(=O)c1ccc(NC(=O)COC(=O)CCc2c[nH]c3ccccc23)cc1	-2.39%
Cc1c(Br)c([N+](=O)[O-])nn1CC(=O)N1CCN(Cc2ccccc2)CC1	-4.42%
O=C(Nc1ccc2c(c1)OCCO2)C1CCCC1	92.4% (active)
CCOc1cccc(/C=C/c2ccc3ccccc3n2)c1OC(C)=O	60% (active)
CC(=O)c1cccc(-c2cnc3c(NC=O)cc(-c4ccccc4Oc4ccccc4)cn23)c1	55.7% (active)
CCN1C(=O)/C(=C2\SC(N3CCCCC3)=NC2=O)c2ccccc21	-25.1%
CN(c1ccc(OCC(=O)OCC(=O)Nc2cccc([N+](=O)[O-])c2)cc1)S(=O)(=O)c1ccc(F)cc1	-9.04%
Cc1ccc(-n2nc3cc(C)c(NC(=O)c4cccnc4)cc3n2)cc1	8.31%
COc1ccccc1C(=O)NC(=S)Nc1ccc(N2CCOCC2)cc1	-34.2%
CC(C)C(=O)NC(NC(=S)NC1CCS(=O)(=O)C1)C(Cl)(Cl)Cl (stereo unspecified)	25.4%
O=C(NCc1ccc(F)cc1)C1CCN(C(=O)Nc2ccc(F)cc2)CC1	31.5%
CC(OC(=O)/C=C/c1ccccc1)C(=O)NC1CCCCC1C (stereo unspecified)	-1.03%
CCC(C)N1C(=O)S/C(=C/c2ccc(Sc3nc4ccccc4[nH]3)o2)C1=O (stereo unspecified)	69.5% (active)
Cc1nc(N)nc(Cl)c1CCC1OCCO1	-6.2%
CCOc1ccc(C(=O)Nc2ccc(CN3CCOCC3)cc2)cc1Cl	-17.1%
C/C(=N/NC(=S)Nc1ccccc1)c1ccc2c(c1)OCO2	-46.3%
CN(CC(=O)Nc1ccc(Cl)c(C(F)(F)F)c1)C(=O)CCC(=O)c1ccccc1	7.71%
Cc1ccc(CS(=O)(=O)c2ncc(Cl)c(C(=O)Nc3nnc(C)s3)n2)cc1	96.5% (active)
COc1cc(N2C(=O)CC3(CCCC3)CC2=O)cc(OC)c1OC	15.3%
COc1cccc(CNc2nc(NCc3cccs3)nc3ccsc23)c1	-13.7%
S=c1[nH]nc2c3c4c(sc3ncn12)CCCC4	3.72%
